By inhibition is commonly meant the drop in the measured response relative to a control, in per cent.

SMILES strings stand for the structures. The list shows a part of the results. The source made the active and inactive calls. The rule behind the calls is not given here.

5-hydroxytryptamine receptor 5A (Homo sapiens), sequence (P47898 whole entry, looked up): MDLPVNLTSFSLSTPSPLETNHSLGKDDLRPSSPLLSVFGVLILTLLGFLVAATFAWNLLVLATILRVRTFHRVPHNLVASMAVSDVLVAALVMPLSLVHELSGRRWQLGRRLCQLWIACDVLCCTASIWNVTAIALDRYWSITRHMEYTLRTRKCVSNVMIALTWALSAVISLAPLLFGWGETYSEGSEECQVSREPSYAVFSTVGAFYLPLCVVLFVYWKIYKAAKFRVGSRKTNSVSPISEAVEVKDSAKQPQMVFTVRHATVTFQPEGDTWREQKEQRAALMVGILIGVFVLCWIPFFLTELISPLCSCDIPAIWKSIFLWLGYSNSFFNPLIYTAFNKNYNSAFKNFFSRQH

This assay addresses 5-hydroxytryptamine receptor 5A (Homo sapiens) (UniProt P47898). As to the kind of experiment: HTR5A inverse agonists, counter-screen for OPRM1-OPRD1 inverse agonist project, cell-based, luminescence (AID 504914).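 Note: 0% = cells with DMSO and 100% = no-cell wells with DMSO.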 The settings on record: HTR5A-expressing cells, inverse agonism, at 9.3 µM, hits give high values.
As for `Cc1ccc(NNC(=O)c2cccs2)cc1Cl`, the inhibition is -15% (inactive).

With `COc1cc(NS(=O)(=O)c2ccc3ccccc3c2)c2ncccc2c1`, the inhibition was -111% (inactive).

`CCOC(=O)CN1C(=O)C(O)(CC(=O)c2ccccn2)c2ccccc21` (stereo unspecified): the inhibition was 10.2% (inactive).

Turning to `O=[N+]([O-])/C=C/c1ccc2c(ccn2Cc2ccccc2)c1`, the inhibition was -16.4% (inactive).

For the molecule `COC(=O)Cc1c(-c2[nH]c3ccccc3c2CC(=O)OC)[nH]c2ccccc12`, the inhibition was -66.2% (inactive).

With `N#CC1=C(N)C(C#N)(C#N)[C@H](c2ccsc2)[C@H]2COCC=C12`, the inhibition was -8.6% (inactive).

`Cc1ccc(C(=O)CNc2ccc(F)cc2)cc1`: the inhibition is -0.52% (inactive).

On to `O=C1C(=O)N(CC2COc3ccccc3O2)c2ccccc21` (stereo unspecified), for which the inhibition was 12% (inactive).

Consider `CN(C)/C=C1/Nc2ccccc2C1=O`, for which the inhibition was 5.59% (inactive).

As to `Cc1cccc2c1N(CCOc1ccccc1)C(=O)C2=O`, the inhibition was 10.3% (inactive).

For `CCCCC(=O)NNC(=S)NC(=O)C(c1ccccc1)c1ccccc1`, the inhibition was -76% (inactive).

Turning to `CN(c1ccccc1)S(=O)(=O)c1ccc(NC(=O)COc2ccccc2)cc1`, the inhibition is -4.8% (inactive).

For `Cc1cccc2c1N(CC(=O)OC(C)C)C(=O)C2=O`, the inhibition was -14.5% (inactive).

`O=C(CCl)NNc1cccc(Cl)n1`: the inhibition is 8.61% (inactive).

As to `O=C1C(=O)N(c2ccccc2)c2ccccc21`, the inhibition was 19% (inactive).

On to `Cc1ccc(NC2(C#N)C(=O)Nc3ccccc32)cc1` (stereo unspecified), for which the inhibition was -97.2% (inactive).

With `Cc1cccc(C)c1NC(=O)C(Cl)C(=O)c1ccccc1` (stereo unspecified), the inhibition is -75.6% (inactive).

With `CN(O)C(=S)c1ccccc1`, the inhibition was 26.7% (inactive).

Regarding `CSCCC(NC(=O)COc1ccccc1)C(=O)OCC(=O)c1cc2ccccc2o1` (stereo unspecified), the inhibition was 12% (inactive).

Consider `CC(C)OC(=O)CN1C(=O)C(=O)c2ccccc21`, for which the inhibition was 4.72% (inactive).

As for `CCOC(=O)CN1C(=O)C(=O)c2cc(C)ccc21`, the inhibition is 12.5% (inactive).

In the case of `C=CCn1c(N)c(C(=O)OCC(C)C)c2nc3ccccc3nc21`, the inhibition was 10.8% (inactive).

On to `Oc1ccc(N=Nc2nccs2)c(O)c1`, for which the inhibition is 23.3% (inactive).

`CCOc1ccc(NC(=O)c2cccc3c2C(=O)N(CC2CCCO2)C3)cc1` (stereo unspecified): the inhibition is -4.42% (inactive).

Take `Cc1cccc(N=Nc2c(O)[nH]c3ccc(F)cc23)c1`: the inhibition was 22.6% (inactive).

Consider `Cc1ccc2c(c1)C(O)(CC(=O)c1cccnc1)C(=O)N2` (stereo unspecified), for which the inhibition is 0% (inactive).

Values taken from PubChem BioAssay AID504914 (The Scripps Research Institute Molecular Screening Center, 2011).
